# Screening results from PubChem.
# HCV inhibitor – HCV inhibition. Huh7.5.1 HCVcc-Cre infection, luciferase reporter, 44 h. Potency, µM (top dose mostly 41.8 µM), for inactives: top-dose activity change, negative = inhibition, actives largely listed as inhibitors. AID 651820. 340,000 tested, 3.4% active; further: potency means the concentration at half of the fitted maximal effect; on the % scale 0 is the no-effect control and ±100 the full control effect
#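 Cells (1,000/well) were plated 4 h before compound, then infected with HCVcc-Cre virus (~0.5 moi). After 44 h further culture, infection was read as luciferase luminescence following a 15 min substrate incubation at room temperature.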
# Pf growth 48h – inhibits P. falciparum growth in the first generation, 48 h; P. falciparum luciferase growth in erythrocytes, 48 h; Potency, µM (series often up to 28.7 µM), for inactives: at the highest dose activity change, negative = inhibition, usual class: inhibitors; 310,000 tested, 5.9% active; further: potency means the concentration at half of the fitted maximal effect; on the % scale 0 is the no-effect control and ±100 the full control effect
#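 Luminescence readout; reporter = integrated firefly luciferase in P. falciparum. RBC culture at 2% hematocrit, 0.1% parasitemia final, 37 C/5% CO2; decreased signal taken as growth inhibition.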
# Shiga toxin inh – Shiga toxin inhibition; Vero cells, Shiga toxin protein synthesis inhibition reporter; inhibition, % at 38.7 µM; 290,000 tested, 9.2% active; AID 2315; in the data active means inhibition mostly above about 28%, no sharp cut-off; inactive means mostly below about 43%; further: 0% is about no effect
# HCMV inh – inhibitors of human cytomegalovirus; HFF cells, HCMV-luciferase reporter, 72 h; hits give low values; activity change, negative = inhibition, % at 57.5 µM; 410,000 tested, 4.5% active; in the data active means activity change below about -60%; inconclusive means no clear call, values can overlap the other calls; inactive means above about -39%; further: on the % scale 0 is the no-effect control and ±100 the full control effect
#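 Inhibition of viral replication was scored as loss of reporter luminescence in HFFs infected with HCMV-luciferase (MOI 1 PFU/cell) for 72 h; compounds tested at 2 doses, normalized to buffer and Salinomycin controls.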
# Pf growth 96h – P. falciparum growth inhibition at 96 hours; AID 504834; Potency, µM (highest dose often 28.7 µM), inactives show top-dose activity change, negative = inhibition, usual class: inhibitors; P. falciparum luciferase reporter growth, 96 h; 320,000 tested, 6.9% active; further: potency means the concentration at half of the fitted maximal effect; on the % scale 0 is the no-effect control and ±100 the full control effect
#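 P. falciparum expressing integrated firefly luciferase grown in erythrocytes (2% hematocrit, 0.05% parasitemia final) with compounds for 96 hours at 37 C, 5% CO2. Growth inhibition read as loss of luminescence after adding luciferase detection reagent.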
# Cycloheximide cs – counter-screen for Shiga toxin inhibitors: cycloheximide protein synthesis inhibition; 300,000 tested, 12% active; max response, %; AID 2314; cell reporter, cycloheximide protein synthesis inhibition counterscreen; in the data active means max response mostly above about 13%, no sharp cut-off; inactive means mostly below about 14%; further: read at 38.3 µM for the half of the compounds with a filed dose; 0% is about no effect
# * marks the source's active call; other numbers are inactive results; ? = inconclusive; / = no result shown; [ ] = another dose, or the depositor's remark. Most compounds without a hit are left out; they make up all but 21% or so of the library. Unless noted, the call rests on the fitted dose curve; in most records, active means well fitted inhibition curve with a large enough effect; inconclusive means small, poorly fitted or top-dose-only effect, or another doubt; inactive means no such curve, though single readings can be large or run the other way.
SMILES,HCV inhibitor,Pf growth 48h,Shiga toxin inh,HCMV inh,Pf growth 96h,Cycloheximide cs
CCc1nnc(NC(=O)c2ccc(-c3ccc(C(C)=O)cc3)o2)s1,0%,-15%,/,-10,?,/
COC(=O)[C@@]1(Cc2ccc(F)cc2)[C@H]2c3cc(C(=O)N(C)C)n(CCc4ccc(OC)c(Br)c4)c3C[C@H]2CN1C(=O)c1ccccc1,0%[8.37 µM],?,-13,?,5.9µM*,-1
Cc1ccc(C(C)(C)NC(=O)C2CCC(=O)N(C3CCCCCC3)C2)cc1 (stereo not given),8%,-1%,86*,63,13%,42*
CC(C)CC(=O)NCC1(N(C)C)CCCCC1,/,/,/,13,/,/
O=C(Cc1ccccc1)Nc1sc2c(c1C(=O)Nc1ccccc1Cl)CCC2,/,/,/,3,/,/
CCCCC[C@@H]1CCCCC[C@@H](O)C[C@@H](O)[C@H](O)/C=C/C(=O)O1,/,/,/,-19,/,/
CC(/C=C/c1ccco1)=N\NC(=O)c1cccc(Cl)c1,?,?,29,-11,?,35*
CC1Oc2ccccc2N(CC(=O)NCc2ccc3c(c2)OCO3)C1=O (stereo not given),16%,35%,30,15,12µM*,-2
Cn1c(=O)n(Cc2ccccc2Br)c2ccccc21,-12%,-17%,-3,-62*,-5%,-2
Cc1csc2c(N(C)CCO)ncnc12,5%,?,35,23,-11%,4
O=C(COC(=O)c1ccc[nH]c1=O)Nc1cc(S(=O)(=O)N2CCCCCC2)ccc1Cl,11%,6%,/,-22,0%,/
CCCSc1ncc(Cl)c(C(=O)Nc2c(C(=O)Nc3ccc(C)cc3)oc3ccccc23)n1,/,/,/,12,/,/
O=C1CCCC2=C1C(c1ccccc1)C1=C(CCCC1=O)O2,/,23%,17,/,?,-8
Cc1cc(C(=O)Nc2ccc(Cl)cc2)c(C)n1Cc1cccs1,-21%,228%,95*,-7,9%,67*
CCOc1ccccc1N(CC(=O)Nc1ccc(OC)c(Cl)c1)S(=O)(=O)c1ccccc1,/,/,/,-62*,/,/
O=C(NC1=NCCS1)c1ccccc1Cl,4%,6%,15,76,3%,8.2*
COc1cc2c(cc1OC)-c1c(OC)c(OC)cc3ccnc(c13)C2=O,?,?,10,-95*,?,7
CCCN=C1N(C)C[C@@H]2[C@@H]3C(=O)N(Cc4ccccc4)C(=O)[C@@H]3[C@](Cc3ccccc3)(C(=O)OC)N12,9%,/,/,-5,/,/
CO[C@@H]1[C@@H](OC2OC(C)C(OC3CC(C)(O)C(OC(=O)CC(C)C)C(C)O3)C(N(C)C)C2O)[C@@H](CC=O)C[C@@H](C)C(=O)/C=C\C2O[C@H]2C[C@@H](C)OC(=O)C[C@H]1OC(C)=O (stereo not given in full),/,6.7µM*,/,/,0.76µM*,/
Cc1cc(-c2nnc(SCC(=O)Nc3c(C)cccc3C)n2N)n[nH]1,12%,-17%,-4,-36,-18%,-1
CC(/C=C(\C)Nc1ccccc1)=Nc1ccccc1,17%,116%,23,30,45%,26*
CCOC(=O)c1ccc(NC(=S)N(CCCN2CCN(CC)CC2)Cc2cccs2)cc1,?,8.3µM*,-11,1,-3%,-2
COc1ccccc1NC(=O)Cn1c(=O)n(-c2cccc(C(C)=O)c2)c(=O)c2c3c(sc21)CN(C(C)=O)CC3,/,/,/,6,/,/
O=C(O)CCCCCCCCCCCNC(=O)NC12CC3CC(CC(C3)C1)C2,10%,30%,/,-27,2.1µM*,/
Cc1cc2nc(-c3cc4ccccc4[nH]3)c(=O)n(/C=C(/c3ccccc3)n3c(=O)[nH]c4ccccc43)c2cc1C,/,/,/,10,/,/
SMILES,HCV inhibitor,Pf growth 48h,Shiga toxin inh,HCMV inh,Pf growth 96h,Cycloheximide cs
CCCCc1ccc(NS(=O)(=O)c2cc3c4c(c2)CC(=O)N4CCC3)cc1,/,/,/,-23,/,/
Cc1nnc(SCc2ccccc2)n(N)c1=O,9%,35%,-8,-15,31%,4
CCn1c(NCc2cccc(OC)c2OC)nc2ccccc21,0%,?,26*,27,-20%,13
CCOc1ccc(-n2c(Cc3cc(=O)[nH]c(=O)[nH]3)nnc2SC(C)C(=O)OC)cc1 (stereo not given),/,/,-13,?,9.3µM*,-2
C/C(CC(=O)Nc1ccc(Cl)c(Cl)c1)=N\NC(=O)C(=O)N1CCCCC1,-6%,11%,18,5,-7%,11
CC1CCCN(c2ccc(C(=O)NCc3ccc4c(c3)OCO4)cc2[N+](=O)[O-])C1 (stereo not given),?,4%,2,-31,?,-2
CCCCOc1ccc(NC(=O)c2cc(F)c(F)cc2Cl)cc1,?,-14%,22,-36,?,10
Fc1cccc(NC(=S)NC2CCCCCCC2)c1,-28%,?,75*,4,80%,35*
O=C(Cc1ccc(NC(=O)N2CCCCc3ccccc32)cc1)NCc1ccccc1,/,/,/,20,/,/
FC(F)(F)c1cccc(NC(=S)NC2CCCC2)c1,9%,?,4,-64*,6%,-2
CCOc1ccc(NC(=O)C2CCN(S(=O)(=O)c3c(C)noc3C)CC2)cc1,-8%,-1%,-5,4,7.4µM*,-2
COc1cc(C(C)=O)ccc1OCC(=O)Nc1ccc(Cl)c(S(=O)(=O)N2CCOCC2)c1,13µM*,4.1µM*,/,65,2.1µM*,/
CN1OC[C@@H]2CN(Cc3cc(Cl)cc(Cl)c3)[C@H](c3cccc(-c4ccccc4)c3)C[C@@H]21,2%[8.37 µM],/,/,-21,/,/
